According to article PMC4552634, “A New Set of Chemical Starting Points with Plasmodium falciparum Transmission-Blocking Potential for Antimalarial Drug Discovery” (PLoS ONE, 2015):
The campaign covered roughly 13,000 compounds. About 3,200 (25%) showed an effect of 50% or more. Some of the results follow.

The molecules below were run on P. falciparum stage V gametocytes. Conditions: 48 h, 5 µM; inhibitor.
Set-up: BacTiter-Glo ATP luminescence viability of purified stage V gametocytes in 384-well plates, per cent inhibition versus DMSO

SMILES | % Inhibition
Cc1cc(N[C@@H](Cc2ccccc2)C(=O)NC2CCCC2)nc(Nc2ccccc2)n1 [TCMDC-134856] | 16.45%
O=S(=O)(c1ccc2cc[nH]c2c1)N1CCC[C@@H]1CCN1CCC(c2c[nH]c3cnccc23)CC1 [TCMDC-141158] | 68.56%
CN(C)CCn1cc(C(=O)c2cc(Cl)ccc2O)cc1-c1nc2ccccc2c(=O)[nH]1 [TCMDC-125021] | -20.22%
O=C(c1cc(C(F)(F)F)cc(C(F)(F)F)c1)N1CCC(CCN2CCC3(CC2)C(=O)NCN3c2ccccc2)CC1Cc1ccc(Cl)c(Cl)c1 (centres unmarked) [TCMDC-141945] | -34.22%
Cc1nc(N)nc(N)c1C#CC1CCCC1 [TCMDC-137728] | 11.69%
NC1=NC(c2ccccc2)(c2ccccc2)C(=O)N1Cc1ccccc1Br [TCMDC-136813] | -33.84%
O=C(Nc1ccc(Cn2ncc(N3CCCNCC3)c(Cl)c2=O)cc1)Nc1ccc(F)cc1[N+](=O)[O-] [TCMDC-141926] | -31.19%
CCC(=O)c1ccc(-c2ccc(=O)n(CC(=O)N(CCN(CC)CC)Cc3ccc(-c4ccc(C(F)(F)F)cc4)cc3)n2)cc1 [TCMDC-141574] | 82.08%
Cc1cc(N)c2cc(NC(=O)c3cc4ccccc4s3)ccc2n1 [TCMDC-139336] | 120.6%
COc1c(C2CCN(CCCCNC(=O)c3ccc(-c4ccc(C(F)(F)F)cc4)c(C(=O)OC(C)C)c3)CC2)ccc2c1CCCC2 [TCMDC-138744] | 32.47%
NC(N)=NCC=C(c1ccccc1)c1ccccc1 [TCMDC-137566] | 51.32%
CCc1c(CCNCCCCCCNCCc2ccc(OC)c(OC)c2CC)ccc(OC)c1OC [TCMDC-132047] | 111.8%
Cc1cc(-c2cccc(CNCc3ccc(F)cc3)c2)ccc1S(=O)(=O)NCCN1CCCC1 [TCMDC-132278] | 105%
CCCc1cc(=O)oc2cc(OC)c(C(=O)CC(C)C)c(OC)c12 [TCMDC-138262] | -48.84%
CS(=O)(=O)Cc1ccc(Nc2nccc(-c3c(-c4cccc(C(=O)Nc5c(F)cccc5F)c4)nn4ccccc34)n2)cc1 [TCMDC-135742] | -95.17%
CN1CCCc2ccc(NC(=O)c3cnc(-c4ccccc4)cn3)cc21 [TCMDC-141218] | -34.46%
CS(=O)(=O)Cc1ccc(Nc2nccc(-c3c(-c4cccc(NC(=O)C5CCCCC5)c4)nn4ncccc34)n2)cc1 [TCMDC-135812] | -14.86%
O=S(=O)(NCCN1CCCC1)c1ccc(-c2cccc(CNC3Cc4ccccc4C3)c2)s1 [TCMDC-132217] | 90.5%
N#Cc1ccc(C(=O)Nc2ccc(Cl)c(N3CCN(CCc4ccccc4)CC3)c2)cc1 [TCMDC-133534] | -15.74%
O=C(/C=C/c1ccc(Cl)c(Cl)c1)NCCCCCN1CCCN(C(=O)Nc2cccc(Cl)c2)CC1 [TCMDC-135749] | -36.61%
CCOc1c(N2CCN(CCCCNC(=O)c3ccc(NC(=O)c4ccc(Cl)cc4)cc3)CC2)ccc2ccccc12 [TCMDC-138522] | 6.305%
CC(=O)Nc1ccc(C(=O)Nc2cccc(-c3ccc(-c4nc5cc(F)ccc5[nH]4)s3)c2)cn1 [TCMDC-136833] | -51.51%

SMILES | % Inhibition
O=C(/C=C/c1ccc(Cl)c(Cl)c1)NCCCCCN1CCCC(C(=O)Nc2ccc(F)c(Cl)c2)C1 (centres unmarked) [TCMDC-136114] | -6.866%
O=C(NCCCN1CCC(N2CCCCC2)CC1)c1ccc(N2CCOc3ccccc32)s1 [TCMDC-125271] | 84.69%
O=C(NC1CCC1)C1CCN(C(c2ccc(Cl)cc2)c2ccc(Cl)cc2)CC1 [TCMDC-135520] | 57.43%
CCCCCOc1ccc(N2C(N)=NC(N)=NC2(C)C)cc1 [TCMDC-137711] | 13.1%
COc1cc(Cc2cnc(N)nc2N)ccc1OCc1ccc(NC(C)=O)cc1 [TCMDC-138675] | 89.66%
CCC(C)NS(=O)(=O)c1ccc2nc(Nc3ccc(C)cc3)n(C3CCCCC3)c2c1 (centres unmarked) [TCMDC-136232] | -89.75%
COCCOc1ccc(Nc2nccc(-c3c(-c4cccc(NC(=O)c5c(F)cccc5F)c4)nn4ccccc34)n2)cc1Cl [TCMDC-135955] | -12.66%
O=C(Nc1ccccc1)N(Cc1cccc(-c2ccc(CNC3CCCC3)cc2)c1)C1CCN(Cc2ccccc2)CC1 [TCMDC-140589] | 100.6%
Cc1cc(Nc2ncc(Cl)c(Nc3ccccc3C(N)=O)n2)n[nH]1 [TCMDC-134170] | -34.04%
COCCN1CCC(NCC(C)(C)c2nc(-c3ccc(Cl)c(O)c3)c(-c3ccncc3)[nH]2)CC1 [TCMDC-140926] | -95.92%
N#Cc1ccc(N2CCN(Cc3ccc(-c4ccc(-c5nc6ccccc6[nH]5)s4)cc3)CC2)nc1.O=C(O)C(F)(F)F [TCMDC-133119] | -24.51%
N#Cc1cc(C(=O)c2cc(Cl)ccc2O)cn(-c2cccc(C(F)(F)F)c2)c1=O [TCMDC-124543] | 16.34%
CC(C)(CNCc1cc(Cl)cc(Cl)c1)c1nc(-c2ccc(Cl)c(O)c2)c(-c2ccnc(N)n2)[nH]1 [TCMDC-141164] | -8.339%
COc1cccc(C(=O)C2CC2CN(C)CC(O)c2cc(C)c(OC)cc2C)c1 (centres unmarked) [TCMDC-136802] | 18.93%
Fc1ccccc1COc1ccc(Nc2ncnc3ccc(I)cc23)cc1Cl [TCMDC-138627] | 9.829%
CS(=O)(=O)c1ccc2c(c1)CCN(CCC1CCC(NC(=O)c3cc4cccc(Br)c4[nH]3)CC1)CC2 (centres unmarked) [TCMDC-141425] | -26.4%
CC(C)CC1c2[nH]c3ccccc3c(=O)c2CN1C(=O)OC(C)(C)C (centres unmarked) [TCMDC-134513] | 44.74%
O=C(Nc1ccc(C(=O)OCC2CCCN3CCCCC23)cc1)c1ccc([N+](=O)[O-])cc1 (stereo not drawn) [TCMDC-124028] | -7.885%
Oc1ccc(Br)cc1C(O)CNCc1ccccc1OCc1ccccc1 (centres unmarked) [TCMDC-140564] | 21.06%
COc1ccc(-c2ccccc2CNC2Cc3ccccc3C2)cc1S(=O)(=O)NCCN1CCCC1 [TCMDC-132211] | 56.67%
O=C(Nc1ccc([N+](=O)[O-])cc1Br)c1cc2ccccc2nc1Cl [TCMDC-124537] | 29.24%
CN(C)c1cccc(-c2cnc3ccc(NCc4cccc(Cl)c4)nn23)c1 [TCMDC-136673] | 81.33%

SMILES | % Inhibition
Cc1nc(N)nc(N)c1Oc1cccc(Cl)c1 [TCMDC-137376] | -5.588%
COc1ccc2nc(C)cc(NN=Cc3ccccc3Cl)c2c1 [TCMDC-142078] | -47.04%
O=C(NC1CC1)c1ccc(N2CCN(Cc3ccc(Cl)cc3)CC2)nc1 [TCMDC-134579] | -1.025%
O=C(Nc1cccc(F)c1)N(Cc1ccc(-c2cccc(CN3CCNCC3)c2)cc1)C1CCN(Cc2ccccc2)CC1 [TCMDC-139638] | 105.9%
O=C(NC1CCC(N2CCC(c3ccccc3C(F)(F)F)CC2)CC1)c1cc2ccccc2[nH]1 (stereo not drawn) [TCMDC-132895] | -39.86%
CC(=O)Oc1c(C(=O)C2CCC(C(C)(C)C)CC2)c(OC(C)=O)c2ccccc2c1OC(C)=O (stereo not drawn) [TCMDC-138179] | 0.9625%
Cc1noc(C)c1S(=O)(=O)N(C)Cc1ccc(-c2ccc(Cl)cc2)o1 [TCMDC-125303] | -57.93%
COc1cc(-c2nc(-c3ccc4c(c3)CCC4=NO)c(-c3ccncc3)[nH]2)ccc1OCCN1CCCCC1 [TCMDC-141257] | 22.85%
O=C(Nc1cc(Cl)ccc1O)c1cc(-c2ccccc2O)no1 [TCMDC-125274] | -14.42%
CCC(C)c1ccc(NC(=O)Nc2ccc(Cn3ncc(N4CCCNCC4)c(Cl)c3=O)cc2)cc1 (stereo not drawn) [TCMDC-133313] | -21.93%
CC[C@H]1CN2CC[C@@H]1C[C@H]2[C@H](O)c1cc(N2CCOCC2)nc2ccc(OC)cc12 [TCMDC-141416] | -92.7%
O=C1c2ccc([N+](=O)[O-])cc2C(=O)N1c1ccc2[nH]ncc2c1 [TCMDC-131599] | -5.185%
CC(C)c1ccc(NC(=O)NCC2CCCN(CCCCCNC(=O)/C=C/c3ccc(Cl)c(Cl)c3)C2)cc1 (centres unmarked) [TCMDC-139519] | 58.09%
CCOc1ccc(C(=O)N2CCOC(CCN3CCC(c4ccccc4)CC3)(c3ccc(Cl)c(Cl)c3)C2)cc1 (centres unmarked) [TCMDC-135344] | -65.78%
CCN(C(=O)CSc1cc(C)c2cc(C)cc(C)c2n1)C1CCS(=O)(=O)C1 (centres unmarked) [TCMDC-123568] | -6.938%
CNCc1cccc2[nH]c(-c3ccc(Cc4cc(Cl)ccc4OCC(C)C)o3)nc12 [TCMDC-137044] | 60.59%
COc1ccc(CN2CCN(CCCCNC(=O)c3ccc(NC(=O)c4ccc(Cl)cc4)cc3)CC2)c(OC)c1 [TCMDC-138280] | 2.758%
Cc1ccc2c(c1)c(-c1ccccc1)c(-c1ccccc1)n2CC(O)CN1CCN(CC=Cc2ccccc2)CC1 (centres unmarked) [TCMDC-123998] | 27.39%
N#CCc1ccc(Nc2nccc(Nc3ccc(Oc4ccccc4)cc3)n2)cc1 [TCMDC-138577] | 4.825%
NC1CCN(c2cnn(Cc3cccc(NC(=O)Nc4ccc(-c5ccccc5)cc4)c3)c(=O)c2Cl)CC1 [TCMDC-141930] | 54.32%
CN1CCC(C(=O)N(Cc2ccc(-c3ccc(CNCCc4ccc(S(C)(=O)=O)cc4)cn3)cc2)Cc2ccc3c(c2)OCO3)CC1 [TCMDC-141505] | 98.95%
